Results published in ChEMBL document CHEMBL3988442, “University of Dundee, Small-Polar-MMV Screening Library” (2021).
For some assays here: Entries with a potency or affinity are not part of this list.

How the values were obtained:
Design in all cases: scale not given: direction of the effect not stated beside the values
[1] = target: Protein translocase subunit SecA (Escherichia coli (strain K12)) (UniProt P10408); test: Assay to Identify E. coli SecA ATPase Inhibitors; type: functional; settings: 30 µM
Chain of Protein translocase subunit SecA (Escherichia coli (strain K12)) (P10408 whole entry): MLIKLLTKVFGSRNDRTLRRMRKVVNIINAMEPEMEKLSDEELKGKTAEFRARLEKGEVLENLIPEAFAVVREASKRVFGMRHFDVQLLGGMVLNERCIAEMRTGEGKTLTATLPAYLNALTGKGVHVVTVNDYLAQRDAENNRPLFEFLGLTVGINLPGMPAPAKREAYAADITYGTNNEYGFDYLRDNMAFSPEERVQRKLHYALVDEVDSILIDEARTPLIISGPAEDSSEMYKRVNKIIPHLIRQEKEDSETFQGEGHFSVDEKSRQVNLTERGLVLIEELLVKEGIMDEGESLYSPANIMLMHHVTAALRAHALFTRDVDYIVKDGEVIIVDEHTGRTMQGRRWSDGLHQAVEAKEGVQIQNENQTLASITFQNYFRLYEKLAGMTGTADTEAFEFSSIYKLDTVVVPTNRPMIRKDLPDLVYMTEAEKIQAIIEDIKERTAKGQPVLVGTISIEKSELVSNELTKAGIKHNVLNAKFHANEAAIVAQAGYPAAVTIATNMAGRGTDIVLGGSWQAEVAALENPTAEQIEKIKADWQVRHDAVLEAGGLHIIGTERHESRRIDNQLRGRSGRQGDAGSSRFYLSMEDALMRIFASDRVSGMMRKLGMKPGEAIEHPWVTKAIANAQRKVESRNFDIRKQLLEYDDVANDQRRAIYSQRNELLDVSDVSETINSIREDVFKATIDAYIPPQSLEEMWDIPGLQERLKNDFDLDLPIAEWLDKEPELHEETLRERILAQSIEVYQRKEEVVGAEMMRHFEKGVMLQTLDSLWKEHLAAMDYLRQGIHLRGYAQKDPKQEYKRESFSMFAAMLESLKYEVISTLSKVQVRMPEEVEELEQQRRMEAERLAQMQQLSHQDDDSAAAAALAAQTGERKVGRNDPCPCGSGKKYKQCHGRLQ

[2] = target: T1, Ubiquitin-activating enzyme e1, putative (Leishmania donovani (strain BPK282A1)) (UniProt E9BSI1); test: Leishmania donovani Ubiquitin Activating Enzyme (LdE1); type: functional; settings: 30 µM
T1 sequence (whole entry): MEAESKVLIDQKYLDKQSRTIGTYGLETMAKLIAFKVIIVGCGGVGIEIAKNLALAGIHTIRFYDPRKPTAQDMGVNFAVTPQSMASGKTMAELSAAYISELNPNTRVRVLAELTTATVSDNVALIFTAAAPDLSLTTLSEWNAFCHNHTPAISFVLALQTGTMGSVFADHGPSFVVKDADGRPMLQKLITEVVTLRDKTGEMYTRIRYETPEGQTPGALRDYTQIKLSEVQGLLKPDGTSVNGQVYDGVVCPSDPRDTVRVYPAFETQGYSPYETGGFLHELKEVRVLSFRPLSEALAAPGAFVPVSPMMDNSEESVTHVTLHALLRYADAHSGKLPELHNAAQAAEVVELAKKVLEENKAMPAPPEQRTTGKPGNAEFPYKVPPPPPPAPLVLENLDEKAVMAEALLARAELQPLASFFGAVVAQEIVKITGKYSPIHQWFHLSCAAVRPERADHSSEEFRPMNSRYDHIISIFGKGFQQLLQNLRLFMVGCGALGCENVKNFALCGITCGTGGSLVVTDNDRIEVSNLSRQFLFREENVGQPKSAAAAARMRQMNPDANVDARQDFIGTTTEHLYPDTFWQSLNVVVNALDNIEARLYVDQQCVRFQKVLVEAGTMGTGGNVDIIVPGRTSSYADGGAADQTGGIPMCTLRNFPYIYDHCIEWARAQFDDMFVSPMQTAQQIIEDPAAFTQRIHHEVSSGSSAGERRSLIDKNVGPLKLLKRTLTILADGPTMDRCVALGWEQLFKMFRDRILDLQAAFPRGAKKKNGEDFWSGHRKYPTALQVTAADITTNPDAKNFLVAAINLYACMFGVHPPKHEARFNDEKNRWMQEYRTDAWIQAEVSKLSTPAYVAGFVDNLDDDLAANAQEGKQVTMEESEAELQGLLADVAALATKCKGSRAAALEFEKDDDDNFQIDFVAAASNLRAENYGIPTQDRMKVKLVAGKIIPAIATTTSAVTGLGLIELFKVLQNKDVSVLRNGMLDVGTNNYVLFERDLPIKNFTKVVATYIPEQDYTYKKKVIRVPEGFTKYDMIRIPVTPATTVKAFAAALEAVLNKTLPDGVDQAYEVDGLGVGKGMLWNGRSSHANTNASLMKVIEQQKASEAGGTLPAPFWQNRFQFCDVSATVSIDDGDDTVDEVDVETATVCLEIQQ

[3] = target: AMP-activated protein kinase, AMPK (Homo sapiens) (UniProt P54646+O43741+P54619+Q9UGJ0+Q9Y478+Q13131+Q9UGI9); test: AMP-dependent Kinase enzyme assay. An in vitro enzyme assay that detects ADP turnover that is directly proportional to AMPK activity. This uses naive AMPK that is activated during the assay with MK-8722; type: functional; settings: 30 µM
[4] = target: Sialic acid-binding Ig-like lectin 9 (Homo sapiens) (UniProt Q9Y336); test: Hs-Siglec9 ALPHAscreen SOP 20170721; settings: 10 µM
Chain of Sialic acid-binding Ig-like lectin 9 (Homo sapiens) (Q9Y336 whole entry): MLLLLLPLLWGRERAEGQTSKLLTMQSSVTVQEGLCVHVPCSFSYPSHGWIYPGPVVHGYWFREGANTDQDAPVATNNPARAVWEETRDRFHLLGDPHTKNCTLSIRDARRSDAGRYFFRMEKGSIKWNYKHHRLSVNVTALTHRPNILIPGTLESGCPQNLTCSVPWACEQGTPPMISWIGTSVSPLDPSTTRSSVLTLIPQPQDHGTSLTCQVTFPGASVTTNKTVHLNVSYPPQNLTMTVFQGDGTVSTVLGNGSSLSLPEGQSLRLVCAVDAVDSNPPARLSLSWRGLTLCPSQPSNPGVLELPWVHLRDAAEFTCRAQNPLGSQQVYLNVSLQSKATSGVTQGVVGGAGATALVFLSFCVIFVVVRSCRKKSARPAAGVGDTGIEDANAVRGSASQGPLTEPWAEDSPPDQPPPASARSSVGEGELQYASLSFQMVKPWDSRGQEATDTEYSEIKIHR

[5] = system: Trypanosoma cruzi; test: Trypanosoma cruzi phosphomannomutase and mannose-1-phosphate guanylyltransferase assay; type: functional; settings: 10 µM
[6] = target: T2, Arginase-2, mitochondrial (Homo sapiens) (UniProt P78540); test: in vitro enzyme assay to detect the production of urea directly proportional to the activity of Arginase II; type: functional; settings: 33.3 µM; also: in the data most compounds retested in dose-response had high values
T2 sequence (whole entry): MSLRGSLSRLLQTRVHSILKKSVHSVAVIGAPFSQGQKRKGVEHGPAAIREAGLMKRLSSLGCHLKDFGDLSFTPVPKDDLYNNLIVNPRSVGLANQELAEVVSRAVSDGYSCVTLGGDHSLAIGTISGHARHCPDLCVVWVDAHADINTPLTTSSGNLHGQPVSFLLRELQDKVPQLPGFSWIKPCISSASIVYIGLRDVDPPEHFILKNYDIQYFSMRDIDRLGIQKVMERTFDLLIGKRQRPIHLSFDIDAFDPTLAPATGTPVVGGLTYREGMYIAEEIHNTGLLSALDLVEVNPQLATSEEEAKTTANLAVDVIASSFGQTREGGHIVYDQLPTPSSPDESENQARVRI

[7] = target: T3, Proteasome subunit beta (Trypanosoma cruzi) (UniProt O96673); test: Trypanosoma cruzi proteasome chymotrypsin-like activity (TcProtChymo) assay.; also: in the data most compounds retested in dose-response had high values; type: functional; settings: 9.37 µM
T3 sequence (whole entry): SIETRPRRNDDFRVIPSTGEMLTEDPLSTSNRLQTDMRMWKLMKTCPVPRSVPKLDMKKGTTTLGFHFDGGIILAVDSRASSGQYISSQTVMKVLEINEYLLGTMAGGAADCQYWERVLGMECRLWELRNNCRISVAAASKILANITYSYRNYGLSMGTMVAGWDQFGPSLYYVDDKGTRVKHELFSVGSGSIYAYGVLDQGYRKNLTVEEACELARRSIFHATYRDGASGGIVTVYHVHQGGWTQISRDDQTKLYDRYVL

[8] = species on record: Homo sapiens; test: To identify inhibition of the IFN signalling (Jak-Stat) pathway via expression of an eGFP reporter gene under the control of an IFN-stimulated response element (ISRE) containing MxA promoter.; type: functional; settings: 30 µM
[9] = target: T4, Tyrosyl-tRNA synthetase, putative (Trypanosoma cruzi (strain CL Brener)) (UniProt Q4DSP6); test: Trypanosoma cruzi tyrosyl tRNA synthetase (TcYRS) _High Tyrosine SOP; type: functional; settings: 30 µM; also: in the data most compounds retested in dose-response had high values
T4 sequence (whole entry): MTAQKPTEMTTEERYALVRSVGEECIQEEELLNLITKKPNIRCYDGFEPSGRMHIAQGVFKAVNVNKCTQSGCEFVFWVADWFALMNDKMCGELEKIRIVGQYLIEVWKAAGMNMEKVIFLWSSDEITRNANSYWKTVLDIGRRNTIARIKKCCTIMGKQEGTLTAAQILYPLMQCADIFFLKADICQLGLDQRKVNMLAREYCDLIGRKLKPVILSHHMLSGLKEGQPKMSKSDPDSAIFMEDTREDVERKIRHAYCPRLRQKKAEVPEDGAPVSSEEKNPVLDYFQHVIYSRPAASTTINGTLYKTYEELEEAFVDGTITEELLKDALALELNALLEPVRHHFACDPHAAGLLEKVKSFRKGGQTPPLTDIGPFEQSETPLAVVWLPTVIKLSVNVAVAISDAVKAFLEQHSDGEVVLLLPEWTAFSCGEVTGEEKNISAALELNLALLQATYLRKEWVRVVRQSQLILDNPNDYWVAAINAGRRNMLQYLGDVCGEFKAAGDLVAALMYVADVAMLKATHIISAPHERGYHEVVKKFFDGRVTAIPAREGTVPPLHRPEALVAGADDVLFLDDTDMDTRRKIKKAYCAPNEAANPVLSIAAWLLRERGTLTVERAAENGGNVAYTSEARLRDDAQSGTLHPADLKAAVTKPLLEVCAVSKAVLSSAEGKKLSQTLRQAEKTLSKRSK

[10] = target: T4, Tyrosyl-tRNA synthetase, putative (Trypanosoma cruzi (strain CL Brener)); test: Trypanosoma cruzi tyrosyl tRNA synthetase (TcYRS) SOP; type: functional; settings: 30 µM
[11] = target: Chromo domain-containing protein 1 (Saccharomyces cerevisiae (strain ATCC 204508 / S288c) (Baker's yeast)) (UniProt P32657); test: ScCHD-1 Enzyme Inhibition Assay; type: functional; settings: 30 µM; also: in the data most compounds retested in dose-response had high values
Chain of Chromo domain-containing protein 1 (Saccharomyces cerevisiae (strain ATCC 204508 / S288c) (Baker's yeast)) (P32657 whole entry, the tested form may be a part): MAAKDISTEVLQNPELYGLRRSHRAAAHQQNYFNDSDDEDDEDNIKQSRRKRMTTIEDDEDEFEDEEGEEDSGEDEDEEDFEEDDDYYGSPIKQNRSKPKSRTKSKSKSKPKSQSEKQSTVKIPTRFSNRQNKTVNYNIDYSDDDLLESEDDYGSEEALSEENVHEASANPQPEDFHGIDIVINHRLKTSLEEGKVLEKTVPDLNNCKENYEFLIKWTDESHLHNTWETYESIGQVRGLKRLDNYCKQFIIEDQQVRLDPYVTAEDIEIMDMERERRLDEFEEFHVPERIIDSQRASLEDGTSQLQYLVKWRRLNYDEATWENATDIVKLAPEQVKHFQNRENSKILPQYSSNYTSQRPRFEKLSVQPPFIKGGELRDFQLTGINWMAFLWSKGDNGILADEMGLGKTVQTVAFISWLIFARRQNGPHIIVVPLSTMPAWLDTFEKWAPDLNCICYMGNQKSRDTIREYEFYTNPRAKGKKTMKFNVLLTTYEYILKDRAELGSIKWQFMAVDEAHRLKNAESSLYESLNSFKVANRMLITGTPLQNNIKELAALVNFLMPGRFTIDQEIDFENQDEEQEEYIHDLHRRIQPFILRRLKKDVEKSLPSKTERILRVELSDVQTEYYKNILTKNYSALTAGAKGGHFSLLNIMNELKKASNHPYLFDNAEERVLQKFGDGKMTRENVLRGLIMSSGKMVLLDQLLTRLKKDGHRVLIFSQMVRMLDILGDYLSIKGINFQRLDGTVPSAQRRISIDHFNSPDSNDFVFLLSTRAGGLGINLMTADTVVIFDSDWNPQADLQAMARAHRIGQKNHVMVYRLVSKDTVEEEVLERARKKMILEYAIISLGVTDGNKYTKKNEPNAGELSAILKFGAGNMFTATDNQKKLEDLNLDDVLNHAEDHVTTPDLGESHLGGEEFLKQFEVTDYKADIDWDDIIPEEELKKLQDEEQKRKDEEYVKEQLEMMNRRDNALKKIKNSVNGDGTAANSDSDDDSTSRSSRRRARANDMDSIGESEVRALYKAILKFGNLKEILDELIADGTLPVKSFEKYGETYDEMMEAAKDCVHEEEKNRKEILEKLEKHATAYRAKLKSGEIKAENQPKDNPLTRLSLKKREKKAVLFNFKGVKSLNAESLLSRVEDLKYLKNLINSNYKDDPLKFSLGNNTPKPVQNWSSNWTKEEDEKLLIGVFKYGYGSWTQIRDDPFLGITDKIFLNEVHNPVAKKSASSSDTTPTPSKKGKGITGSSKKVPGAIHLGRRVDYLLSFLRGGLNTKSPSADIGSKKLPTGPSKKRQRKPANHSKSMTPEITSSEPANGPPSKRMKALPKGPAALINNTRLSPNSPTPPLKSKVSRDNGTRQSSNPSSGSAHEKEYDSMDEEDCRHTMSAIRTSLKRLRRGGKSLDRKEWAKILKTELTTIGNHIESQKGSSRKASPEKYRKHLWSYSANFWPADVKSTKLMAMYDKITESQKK

Structure (SMILES)	Percent Effect [1] [%]	Percent Effect [2] [%]	Percent Effect [3] [%]	Percent Effect [4] [%]	Percent Effect [5] [%]	Percent Effect [6] [%]	Percent Effect [7] [%]	Percent Effect [8] [%]	Percent Effect [9] [%]	Percent Effect [10] [%]	Percent Effect [11] [%]
O=C(CCc1nccs1)N1CCN(c2ccc(Br)cn2)CC1	-7.37	7.79	14.3	-8.09	-1.27	-1.05	-4.12	31.4	2.86	7.06	-21.6
CCN1CC(C(=O)NCc2ccccc2-n2cccn2)CC1=O (configuration not stated)	-2.49	13	0.208	2.02	2.45	-1.05	15	11	5.71	23.5	-8.96
CNC(=O)c1cc2c(nc1N(C)C)CCN(S(=O)(=O)CC(C)C)CC2	-2.25	5.2	7.84	6.98	-2.27	-5.81	3.83	-12.4	-9.52	1.28	-2.31
Cc1nc(CN2CCCN(C(=O)c3ccccn3)CC2)oc1C	-1.98	7.79	0.524	-0.904	-0.686	4	10.8	33	2.86	11.8	-5.21
CCOCc1cccc(S(=O)(=O)N2CCSCC2)c1	-3.9	1.33	4.84	4.89	-6.09	0.88	7.58	5.82	4.23	-2.56	-3.83
CNc1cncc(C2CCCN(S(C)(=O)=O)C2)n1 (configuration not stated)	-1.57	-1.35	13.3	2.54	-6.92	3.48	17	23.6	1.07	6.49	-15.8
CN(CCn1cccn1)S(=O)(=O)N1CCCC1c1ccco1 (configuration not stated)	1.7	-5.41	-2.17	-0.333	-5.48	9.43	-3.05	13.8	-0.99	-6.1	3.02
O=C(Cc1cccs1)N1C[C@@H]2COC[C@]2(COc2cccnc2)C1	-2.91	8.11	-0.523	-5.15	7.62	-1.25	8.2	-12.3	7.92	11	-1.81
CN(C)CCn1c(=O)oc2ccc(NC(=O)C3CCCO3)cc21 (configuration not stated)	-6.72	5.33	-5.94	4.64	-1.85	1.56	6.8	5.49	8.2	11.1	-5.1
CC(C)CNC(=O)[C@H]1CCS(=O)(=O)[C@@H]2CN(Cc3cccc(Cl)c3)C[C@H]12	-8.49	0	6.38	3.48	-2.15	0	12.3	12.5	3.96	1.22	3.36
CCCNC(=O)C(C)n1cc(Br)cn1 (configuration not stated)	-2.1	7.79	-0.549	2.6	-1.87	-194	5.49	-4.17	4.3	18.5	0.506
CN(C)c1ncnc2c1CCN(CC1CCCC1)CC2	-3.48	5.41	5.95	-2.79	-3.81	-4.14	15.1	-8.91	4.32	15.4	1.8
Cc1cc(C)n(CC2CN(CCOc3cccc(C#N)c3)CCO2)n1 (configuration not stated)	-6.03	13.2	-3.15	-7.82	-1.21	-0.719	1.44	6.94	7.39	-6.17	-0.144
O=C(Nc1nc2c(s1)CCC2)c1cccnc1N1CCOCC1	-0.311	-2.63	9.51	-0.88	-4.19	11.8	4.7	2.75	0	-2.6	1.45
CNC(=O)c1cc2c(nc1NC(C)C)CCN(C(=O)NC(C)C)CC2	-2.44	0	-4.24	-6.22	-2.64	-0.744	-2.83	-8.82	6.45	6.17	-0.531
O=C(NCc1cc(=O)n2c(n1)CN(CC1CCOC1)CCC2)C1CC1 (configuration not stated)	0.233	2.74	-1.09	5.91	6.35	-0.399	6.76	-4.97	3.12	11.1	-3.69
Cn1cc(C(=O)N2C[C@@H]3COC[C@]3(COCc3cccnc3)C2)cn1	0.921	13	7.58	1.08	-4.83	11	17.4	3.89	0	8.97	-5.24
O=C(CCc1cccs1)N1CCCCC1Cn1cccn1 (configuration not stated)	-6.87	10.4	-2.34	-15.4	5.19	-1.47	10.4	1.69	5.71	21.2	-15.9
COc1ccc(OCc2nc(C(=O)N3CC(O)C3)co2)cc1	-5.91	5.41	4.37	4.07	1.74	1.43	3.28	2.54	4.76	2.44	-0.668
COc1c(C)cnc(CN2CCC(N(C)C(C)C(N)=O)CC2)c1C (configuration not stated)	-2.36	13	3.82	-8.74	-3.56	-0.712	8.95	42.8	8.74	14.6	-7.36
Cn1ccc(C(=O)NC2CCC23CCN(C(=O)c2ccncc2)CC3)c1 (configuration not stated)	3.11	11	-2.76	16.4	-3.17	0	13.6	3.03	5.21	13.6	0.95
COc1ccc(C[C@H]2CN(c3nnc(C)s3)CC[C@@H]2OC)cc1	-4.17	5.33	-2.8	-1.52	2.7	-49.6	5.81	3.46	-34.4	7.5	86.4
